Results as given in ChEMBL document CHEMBL3433997, “St. Jude Leishmania screening dataset” (2016).

Experiments:
Assay type in all cases: functional
[1] = target: Solute carrier family 2, facilitated glucose transporter member 1 (Homo sapiens) (UniProt P11166); assay: ST_JUDE_LEISH: Cytotoxicity at 2uM final concentration against transgenic Leishmania Mexicana promastigotes LmGLUT1 that are glucose transport deficient and complemented with the human glucose transporter GLUT1. Activity is measured by DNA content using SYBR green in vitro
[2] = target: Hexose transporter 1 (Plasmodium falciparum) (UniProt O97467); assay: ST_JUDE_LEISH: Cytotoxicity at 2uM final concentration against transgenic Leishmania Mexicana promastigotes LmPfHT that are glucose transport deficient and complemented with the Plasmodium falciparum hexose transporter. Activity is measured by DNA content using SYBR green in vitro
[3] = target: Glucose transporter (Leishmania mexicana) (UniProt O61059); assay: ST_JUDE_LEISH: Cytotoxicity at 2uM final concentration against transgenic Leishmania Mexicana promastigotes LmGT2 that are glucose transport deficient and complemented with the L. Mexicana glucose transporter 2. Activity is measured by DNA content using SYBR green in vitro

Sequence of Solute carrier family 2, facilitated glucose transporter member 1 (Homo sapiens) (P11166 whole entry): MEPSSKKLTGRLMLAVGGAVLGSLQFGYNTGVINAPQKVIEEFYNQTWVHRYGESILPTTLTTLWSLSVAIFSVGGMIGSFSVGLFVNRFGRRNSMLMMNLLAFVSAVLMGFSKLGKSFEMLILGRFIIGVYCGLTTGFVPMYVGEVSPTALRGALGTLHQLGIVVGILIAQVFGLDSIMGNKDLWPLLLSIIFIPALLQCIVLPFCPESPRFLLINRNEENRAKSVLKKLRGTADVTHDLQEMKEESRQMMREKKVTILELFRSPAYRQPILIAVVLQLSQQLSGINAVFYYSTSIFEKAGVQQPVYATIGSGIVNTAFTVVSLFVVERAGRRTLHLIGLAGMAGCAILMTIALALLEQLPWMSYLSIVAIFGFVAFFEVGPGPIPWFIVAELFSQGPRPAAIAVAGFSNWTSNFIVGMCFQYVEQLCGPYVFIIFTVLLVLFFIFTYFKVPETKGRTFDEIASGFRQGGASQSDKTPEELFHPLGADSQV

SMILES	inhibition [1] [%]	inhibition [2] [%]	inhibition [3] [%]
CC(CN1CCN(C)CC1)C(=O)Nc1cccc(-c2ccc(-c3nc4ccccc4[nH]3)cc2)c1 (centres undefined)	0.63	1.17	-1.58
O=C(NCC1CCN(Cc2cccc(C(F)(F)F)c2)C1)c1cc(-c2cccc(F)c2)cs1 (centres undefined)	5.58	5.35	5.45
O=C(/C=C/c1ccc(Cl)c(Cl)c1)NCCCCCN1CCC(n2c(=O)[nH]c3ccccc32)CC1	8.14	7.32	7.73
N#Cc1cccc(C(=O)Nc2ccc(-c3ccc(CN4CCCC4)cc3)cc2)c1	7.84	6.53	3.78
Cc1ccc(NC(=O)c2ccc(CN3CCCN(CC4CCCCC4)CC3)cc2)cc1F	8.8	6.75	11.2
NC1CCN(CCc2ccc(NS(=O)(=O)c3ccc(-c4ccccc4)cc3)cc2)CC1	0.64	-0.24	0.08
CN1CCN(c2ccnc3ccc(NC(=O)Nc4ccc(Br)cc4)cc23)CC1	-0.59	0.3	0.32
Clc1ccc(-c2csc3ncnc(Cl)c23)cc1	4.6	0.54	4.02
COc1ccc(-c2csc3ncnc(Cl)c23)cc1	5.44	5.72	4.99
CC(C)Sc1ccc(Cl)cc1CON1C(=N)N=C(N)NC1(C)C	2.72	2.18	0.87
Cc1noc(C)c1-c1cccc(CNCc2cccc(-c3cccc(-c4nc5cccc(C)c5[nH]4)c3)c2)c1	-0.61	-0.81	-0.78
CCOc1ccc(-c2nonc2NC(=O)c2ccccc2OC)cc1OCC	3.08	2.92	0.46
Cc1ccc(CN2CCCN(Cc3cccc(NC(=O)c4cc5ccccc5s4)c3)CC2)cc1	-0.92	-0.94	-2.83
